This note sets out measurements from ChEMBL document CHEMBL4888484, “Replenishing the malaria drug discovery pipeline: Screening and hit evaluation of the MMV Hit Generation Library 1 (HGL1) against asexual blood stage Plasmodium falciparum ,using a nano luciferase reporter read-out” (2022).

Molecules are shown by their SMILES. Out of some 150,000 compounds screened, about 540 (0.36%) showed an effect of 50% or more. The sample as a whole holds a higher share of strong results than the screen did.

Usually % Inhibition stands for the drop in the measured response relative to a control, in per cent.

The assay has as its system Plasmodium falciparum. Kind of assay: Primary screen in NF54 nanoGlo assay, in single point, at 2uM, 72h; a lower Z score goes with more inhibition. In kind it is functional, Erythrocyte. The conditions noted are these: timepoint 72 hour.
As to `O=C(c1cccc(C(F)(F)F)c1)N1CCC(n2cnnc2C2CC2)CC1`, the “% Inhibition” value is 2% and the Z score is -0.34.
In the same order, the values of `CC(C)n1ccnc1CN1CCC[C@@](O)(CNC(=O)N2CCCCC2)CC1` are -5% and 0.65.
For `c1ccc(-c2nc(CN3CCc4ccccc4C3)cs2)cc1`, in that order: -1% and 0.12.
For `CCCC(O)(CCC)CC(=O)N1CCN(C(=O)OCC)CC1`, in that order: -7% and 0.63.
Consider `O=C(c1ccncc1F)N1CCCC[C@@H]1CCc1ccccn1`, for which the “% Inhibition” value is on record as -23% and the Z score stood at 2.29.
Consider `Cc1nnc(COc2cccc3c2OCCO3)s1`, for which the “% Inhibition” value is given as -12% and the Z score is 2.16.
In the same order, the values of `C#CCn1cnc(-c2ccccc2)c1NC(=O)CCc1ccc(C(C)C)cc1` are -7% and 0.8.
Regarding `COc1ccc(-c2cc3n(n2)C[C@@](C)(C(=O)NCc2ccccc2OC)N(c2cc(C)cc(C)c2)C3=O)cc1`, the “% Inhibition” value is reported as 9% and the Z score was found to be -1.43.
For `CC(CNC(=O)C(=O)NC(C)CCc1ccccc1)Cc1ccccc1` (stereo unspecified), in that order: -11% and 1.26.
For `CCCc1nc2ncnn2c(O)c1NC(=O)Nc1ccccc1Br`, in that order: 2% and -0.44.
For the compound `CCC1=Nc2ccccc2N=C(NC(=O)C(C)C)[C@H]1c1ccc(F)cc1`, the “% Inhibition” value is 64% and the Z score is listed as -2.85.
`COc1cccc(C(=O)Nc2c3c(nc4ccccc24)CCCC3)c1`: the “% Inhibition” value is 1% and the Z score was found to be -0.12.
With `OC(CN1CCOC2CCCCC21)Cn1cccn1` (stereo unspecified), the “% Inhibition” value is -5% and the Z score is listed as 0.7.
For `Cc1cccc2c(-c3cccc(C(N)=O)n3)c[nH]c12`, in that order: -6% and 1.19.
For `O=C(Nc1nncs1)c1occc1-c1ccccc1`, in that order: -6% and 0.51.
On to `COc1ccc(CN2C(=O)Cc3ccccc3[C@@H](C(=O)O)[C@@H]2c2ccccc2)c(OC)c1`, for which the “% Inhibition” value is 0% and the Z score was determined as -0.05.
Consider `O=C(NCc1n[nH]c(=O)[nH]1)c1ccc(Br)c(F)c1`, for which the “% Inhibition” value is on record as -6% and the Z score was 0.79.
In the same order, the values of `C1=Cn2nc(/C=C/c3c[nH]c4ccccc34)nc2-c2ccccc2O1` are -30% and 3.55.
In the same order, the values of `O=C(Nc1cnc2ccccc2c1)c1ccccc1C(=O)c1ccc(F)cc1` are 93% and -10.24.
In the same order, the values of `CCOC1CC(NC(C)C(=O)N(C)Cc2cccc(F)c2)C12CCCC2` (stereo unspecified) are 4% and -0.62.
On to `COc1cccc(C(=O)N2CCN(C(=O)Cn3cc(Cl)cn3)CC2)c1`, for which the “% Inhibition” value is given as -4% and the Z score is recorded as 0.42.
In the same order, the values of `Cc1c(CN(C)C(=O)c2ccc(-c3ccc4c(c3)OCC4)cc2)cnn1C` are -20% and 2.12.
For `Cn1cc(NC(=O)c2cc3ccccc3o2)ccc1=O`, in that order: -4% and 0.73.
Take `CCOc1ccc2nc(CN(Cc3cnn(C)c3)C3CC3)ccc2c1`: the “% Inhibition” value was -7% and the Z score is 1.15.
In the same order, the values of `COc1cccc(N2CCC(N3CCC4(CC3)CNC(=O)O4)CC2)c1` are -2% and 0.35.
Regarding `O=C(CNC(=O)NC1CC1)NCCc1cc(F)cc2c1OCOC2`, the “% Inhibition” value is on record as -2% and the Z score came to 0.2.
Regarding `COc1nc(NCC2CCN(CC(C)C)CC2)ncc1F`, the “% Inhibition” value was found to be -2% and the Z score is on record as 0.24.
For the compound `COC(=O)[C@H](CN)Oc1ccc(F)cc1`, the “% Inhibition” value is 2% and the Z score is on record as -0.27.
For `CN1CCN(C[C@@]2(Cc3ccccc3)CCOC2)CC1`, in that order: -3% and 0.56.
With `CCCc1nc(CN2CCc3ccc(F)cc3C2)no1`, the “% Inhibition” value is reported as -4% and the Z score was found to be 0.53.
For `COc1cccc(S(=O)(=O)N2CCC(OCCOc3ccccc3)CC2)c1`, in that order: 53% and -0.06.
For `Cc1nn(C)c(Cl)c1C(=O)Nc1ccc2ccccc2c1`, in that order: 10% and -1.64.
In the same order, the values of `Cc1c(-c2nn(-c3ccccc3)c(-c3cnn(C)c3C)c2Cl)cnn1C` are 39% and -4.45.
With `COc1cccc(N2C(=O)C[C@]3(CC3(c3ccccc3)c3ccccc3)C2=O)c1`, the “% Inhibition” value is 35% and the Z score stood at -0.08.
In the same order, the values of `CCn1cnc2c(N3CCC[C@H](c4ccncc4)C3)ncnc21` are 76% and -10.16.
In the same order, the values of `COc1ccc2[nH]c3c(c2c1)CCN(C(=O)c1ccc(C)c(C)c1)[C@H]3COCc1ccccc1` are 0% and 0.02.
For `CCn1cc(CN2CCN3C(=O)N(c4ccccc4)C(=O)[C@@H]3C2)cn1`, in that order: -2% and 0.24.
On to `O=C(CN1CCCN(c2ccc(C(F)(F)F)cn2)CC1)Nc1ccccc1`, for which the “% Inhibition” value was 0% and the Z score was found to be 0.05.
With `O=C(CCn1c(=O)[nH]c2ccsc2c1=O)NCc1ccccc1`, the “% Inhibition” value stood at 59% and the Z score is reported as -1.7.
For the compound `COCc1ccc(CNCc2cc3cc(Cl)c(Cl)cc3[nH]2)cc1`, the “% Inhibition” value is -13% and the Z score came to 1.44.
In the same order, the values of `O=C(O)[C@H]1CCCN(C2CCN(Cc3ccccc3)CC2)C1` are -13% and 1.5.
In the same order, the values of `COc1ccc(C[C@@]2(CCC(=O)N3CCCCC3)CCC(=O)N2)cc1` are 4% and -0.58.
In the same order, the values of `CCOCC1CCN(CCc2ccc3c(c2)CCO3)CC1` are -4% and 0.71.
For `COc1ncnc2c1CN(C(=O)NCC1(Cc3ccccc3)CCC1)CC2`, the “% Inhibition” value was 29% and the Z score is listed as 1.68.
As to `C[C@H](Nc1nc2nonc2n2nnnc12)c1ccccc1`, the “% Inhibition” value is reported as 27% and the Z score came out at -3.54.
For `C[C@@H](CNc1nc(-c2ccccc2)nc2ccccc12)N1CCOCC1`, in that order: -9% and 1.51.
In the same order, the values of `COc1ccc(Nc2nnc(-c3ccc(NC(=O)C(=O)NCCCn4ccnc4)cc3)s2)cc1` are 66% and -7.06.
For `CCOC(=O)c1cc2n(n1)C[C@@](C)(C(=O)NCCC(C)C)N(c1ccc(C)c(C)c1)C2=O`, in that order: -6% and 0.75.
Regarding `COc1ccc(OC)c([C@H]2N(Cc3ccc(F)cc3)CCCN2Cc2ccccc2Cl)c1`, the “% Inhibition” value is on record as -3% and the Z score is 0.37.
In the same order, the values of `COc1ccc(CN2C[C@H]3CC[C@@H](C2)N(CC=C(C)C)C3)cc1CN(C)C` are -17% and 1.87.
For `Cc1noc(C)c1S(=O)(=O)NC1(C(=O)Nc2ccsc2)CCCC1`, in that order: -8% and 1.08.
In the case of `Cn1c(-c2ccc(Cl)c(Cl)c2)c[n+](CC(=O)c2ccc(-c3ccccc3)cc2)c1N`, the “% Inhibition” value is 53% and the Z score is on record as -0.87.
In the same order, the values of `Cc1ccc(-c2cn[nH]c2[C@H]2CCCN(C(=O)c3[nH]cnc3C)C2)cc1` are -5% and 0.87.
In the same order, the values of `CNC(=O)CCCC(=O)Nc1ccc(Br)cc1O` are -9% and 0.88.
Take `NC1CCC(C(=O)NCC2(c3ccccc3Cl)CCOCC2)C1` (stereo unspecified): the “% Inhibition” value is recorded as 8% and the Z score is recorded as -1.21.
For `CCN1CC(=O)N[C@H]2CN(C(=O)c3cnn(CC)c3C)CC[C@@H]2OCc2cccc(c2)Oc2cc(OC(C)C)cc(c2)C1=O`, in that order: -5% and 0.73.
In the same order, the values of `O=C(NCC[C@H]1CCOC1)c1ccc(-c2ccc3cc[nH]c(=O)c3c2)cc1` are -14% and 1.37.
In the same order, the values of `CN(CC(=O)Nc1cccc(F)c1)C(=O)C[C@@H]1C=CCC1` are 12% and -1.67.
In the case of `C[C@H]1CN2C=NC(N3CCN(C(=O)c4ccccc4)CC3)=CC2=N1`, the “% Inhibition” value is on record as -3% and the Z score came out at 0.63.
In the same order, the values of `C[C@H]1CCN(c2nc(-c3ccccn3)nc3c2CCC3)C1` are 90% and -12.13.
In the same order, the values of `O=C(Cc1ccc(N(Cc2cccc(F)c2)C(=O)c2cccc(F)c2)cc1)NCCN1CCCCC1` are 57% and -2.67.
In the same order, the values of `CCn1nccc1-c1cnc2nc(C)nn2c1` are -6% and 0.88.
For `c1cc(CN2CCC[C@H](CN3CCCC3)C2)co1`, the “% Inhibition” value is reported as -3% and the Z score was 0.59.
For `Cc1ccc(CC[C@H]2Nc3ccccc3C(c3ccccc3)(c3ccccc3)O2)o1`, in that order: 81% and -13.4.
In the same order, the values of `CC(=O)Nc1ccnc(Cc2ccccc2)n1` are -8% and 1.29.
In the same order, the values of `N#Cc1c(CN2CCOCC2)cc(=O)n2c1[nH]c1ccccc12` are 35% and -0.01.
Consider `Cc1c(C)n(CC(O)CNC(C)c2ccccc2)c2c(Cl)cccc12` (stereo unspecified), for which the “% Inhibition” value turned out to be 59% and the Z score was -7.71.
Take `CC(C)(C)CN1C[C@@H](NC(=O)COc2ccc3c(c2)OCO3)CC1=O`: the “% Inhibition” value was determined as -1% and the Z score is given as 0.23.
In the same order, the values of `c1ccn2cc(Cc3nc(C4CC4)cs3)nc2c1` are 5% and -0.54.
For the compound `Cc1ccc(-c2cc(O)cc(CC[C@H]3CCCCN3)c2)c(C)n1`, the “% Inhibition” value was determined as 61% and the Z score is given as -8.76.
For `CCn1cnc2c(N3CCCOC3)ncnc21`, in that order: -5% and 0.67.
Consider `CCc1cc(NC(=O)Cc2ccc(OC)cc2)nn1-c1ccc(OC)cc1`, for which the “% Inhibition” value was -2% and the Z score amounted to 0.3.
For `COc1c2c(cc3c1[C@H](C(=O)NC(c1ccccc1)c1ccccc1)[N+](C)(C)CC3)OCO2`, in that order: 2% and -0.21.
For `CC(C)c1nc(C(=O)Nc2[nH]c(=O)ncc2F)cs1`, in that order: 88% and -15.46.
In the same order, the values of `Cc1nn(-c2ccccc2Cl)c(O)c1C(c1ccsc1)c1c(C)nn(-c2ccccc2Cl)c1O` are 6% and -0.74.
For the compound `Cc1nc(CCNc2nc(-c3ccccn3)nc3c2CCNCC3)no1`, the “% Inhibition” value is reported as -2% and the Z score is 0.27.
In the same order, the values of `FC(F)(F)c1cnc(N2CCOC3(CCOCC3)CC2)s1` are 105% and -19.68.
For `Cc1cc(CC(=O)N[C@@H](C)c2nc(-c3cccnc3)cs2)no1`, in that order: -5% and 0.5.
For `OCc1ccnc(-c2cc(O)cc(CC[C@H]3CCCCN3)c2)c1`, in that order: -3% and 0.48.
Turning to `CC(C)(C)OC1CC(NCC(=O)NCC2CC2)C1(C)C` (stereo unspecified), the “% Inhibition” value is recorded as -5% and the Z score is given as 0.8.
In the same order, the values of `Cc1cccc(CN2C[C@@H](O)C[C@H]2c2nnc3n2CCN(C(=O)C(C)C)C3)c1` are 4% and -0.68.
With `CCOc1ccc(NC(=O)Cc2c(O)nc3ccccc3c2O)cc1`, the “% Inhibition” value is reported as -9% and the Z score was 1.39.
For `CC(C)Nc1nc2nonc2n2cnnc12`, in that order: 77% and -8.71.
As for `Cc1ccsc1-c1noc([C@H]2CCc3nccn3C2)n1`, the “% Inhibition” value is -5% and the Z score was found to be 0.62.
In the same order, the values of `Cn1c(=O)c2c(-c3ccc(Br)cc3)n(-c3ccccn3)cc2n(C)c1=O` are -5% and 0.83.
For `Cc1cc(C)cc(-c2cc3nc(C)cc(N4CCC(C(=O)NCc5cccc(F)c5)CC4)n3n2)c1`, in that order: 75% and -14.36.
For `C[C@@H](O)[C@@H]1NC(=O)[C@@H](Cc2c[nH]c3ccccc23)NC1=O`, in that order: 5% and -1.07.
On to `CN(CCNC(=O)CCc1cn(-c2ccccc2)nc1-c1ccc2c(c1)OCO2)C1CCCCC1`, for which the “% Inhibition” value was found to be 63% and the Z score is -8.26.
